Measured values taken from PubChem BioAssay (EPA / NIEHS).
Active and inactive are the calls of the source. How the source made its calls: active means hit-call score of the fitted dose curve at least 0.9, where 1 is the maximum; inactive means score below 0.9.

The molecules below were run on Insulin Like Growth Factor 1 (IGF1), IGF1 (gene 3479) (assay: LTEA_HepaRG_IGF1: Life Technologies and Expression Analysis (LTEA) Assay for Insulin Like Growth Factor 1 (IGF1) using HepaRG (AID 2283506)). Settings: mRNA level, 48 h; actives raise or lower the signal.
Method in brief: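 Differentiated HepaRG cells in serum-free induction medium, exposed 48 h in duplicate to 8 half-log concentrations up to 100 uM in 0.5% DMSO. IGF1 mRNA by Fluidigm qRT-PCR, normalised to ACTB, GAPDH and POLR2A.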

SMILES | AC50 | outcome
CSC(=O)c1c(C(F)F)nc(C(F)(F)F)c(C(=O)SC)c1CC(C)C | 66 µM (active) | 
CCOc1cc(C(C)(C)C)ccc1C1COC(c2c(F)cccc2F)=N1 (stereo not given) | 16.6 µM (active) | 
COC(=O)N(C(=O)N1CO[C@@]2(C(=O)OC)Cc3cc(Cl)ccc3C2=N1)c1ccc(OC(F)(F)F)cc1 | 4.25 µM (active) | 
CC(C)N1C(=O)c2ccccc2NS1(=O)=O |  | inactive
CCCC(=NOCC)C1=C(O)CC(CC(C)SCC)CC1=O (stereo not given) |  | inactive
C=CCOC(=O)C(C)(C)OC(=O)c1cc(-n2c(=O)cc(C(F)(F)F)n(C)c2=O)ccc1Cl |  | inactive
CC(C)Oc1cccc(NC(=O)c2ccccc2C(F)(F)F)c1 | 80.9 µM (active) | 
CC(C)NC(=O)N1CC(=O)N(c2cc(Cl)cc(Cl)c2)C1=O | 3.79 µM (active) | 
CC1(C)CCC(=Cc2ccc(Cl)cc2)C1(O)Cn1cncn1 (stereo not given) | 25 µM (active) | 
COCC(=O)N(c1c(C)cccc1C)C(C)C(=O)OC (stereo not given) |  | inactive
CCOc1nc(F)cc2nc(S(=O)(=O)Nc3c(Cl)cccc3Cl)nn12 | 14.4 µM (active) | 
COP(=O)(OC)O/C(C)=C/C(=O)N(C)C |  | inactive
CC(C)N1C(=O)N(c2ccccc2)CSC1=NC(C)(C)C | 59.9 µM (active) | 

What follows are molecules tested on Intercellular Adhesion Molecule 1 (ICAM1), ICAM1 (gene 3383) (assay: LTEA_HepaRG_ICAM1: Life Technologies and Expression Analysis (LTEA) Assay for Intercellular Adhesion Molecule 1 (ICAM1) using HepaRG (AID 2283507)). Settings: mRNA level, 48 h; actives raise or lower the signal.
Method in brief: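 Differentiated human HepaRG cells in serum-free induction medium exposed 48 h in duplicate to 8 half-log concentrations (top 100 uM, 0.5% DMSO). ICAM1 mRNA quantified by TaqMan qRT-PCR, normalized to ACTB, GAPDH and POLR2A; bidirectional fitting versus DMSO.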

SMILES | outcome | AC50
COCC(C)N(C(=O)CCl)c1c(C)csc1C (stereo not given) | inactive | 
COC(=O)c1c(C(F)F)nc(C(F)(F)F)c(C2=NCCS2)c1CC(C)C | inactive | 
Cn1c(-c2ccccc2)cc(-c2ccccc2)[n+]1C | inactive | 
COC(=O)NS(=O)(=O)c1ccc(N)cc1 | inactive | 
CC(C)Nc1nc(Cl)nc(NC(C)C)n1 | inactive | 
COC(=O)NC(=S)Nc1ccccc1NC(=S)NC(=O)OC | inactive | 
Clc1cccc(C(Cl)(Cl)Cl)n1 | inactive | 
COP(=S)(OC)Oc1ccc([N+](=O)[O-])c(C)c1 | inactive | 
CCOP(=S)(OCC)Oc1nc(Cl)n(C(C)C)n1 | inactive | 
COc1cc(Cl)c(OC)cc1Cl | inactive | 
CCCCC(O)(Cn1cncn1)c1ccc(Cl)cc1Cl (stereo not given) |  | 83.9 µM (active)
CNC(=O)N(C)c1nnc(C(C)(C)C)s1 | inactive | 
O=C(Nc1ccccc1-c1ccc(Cl)cc1)c1cccnc1Cl | inactive | 
CCNC(=O)NC(=O)C(C#N)=NOC | inactive | 
CCN(CC)C(=O)C(C)Oc1cccc2ccccc12 (stereo not given) | inactive | 
CC1(C)CON(Cc2ccccc2Cl)C1=O | inactive | 
CCOc1nc(C(Cl)(Cl)Cl)ns1 |  | 1.38 µM (active)
CN=C=S | inactive | 

SMILES | outcome | AC50
C=C(C)CN(CC)c1c([N+](=O)[O-])cc(C(F)(F)F)cc1[N+](=O)[O-] | inactive | 
Nc1c(Cl)c(Cl)nc(C(=O)O)c1Cl | inactive | 
CC1(C)C(C=C(Cl)Cl)C1C(=O)OC(C#N)c1cccc(Oc2ccccc2)c1 (stereo not given) | inactive | 
Cc1cnc(C2=NC(C)(C(C)C)C(=O)N2)c(C(=O)O)c1 (stereo not given) | inactive | 
CSC(=O)c1c(C(F)F)nc(C(F)(F)F)c(C(=O)SC)c1CC(C)C | inactive | 
CCOc1cc(C(C)(C)C)ccc1C1COC(c2c(F)cccc2F)=N1 (stereo not given) | inactive | 
COC(=O)N(C(=O)N1CO[C@@]2(C(=O)OC)Cc3cc(Cl)ccc3C2=N1)c1ccc(OC(F)(F)F)cc1 | inactive | 
CC(C)N1C(=O)c2ccccc2NS1(=O)=O | inactive | 
CCCC(=NOCC)C1=C(O)CC(CC(C)SCC)CC1=O (stereo not given) | inactive | 
C=CCOC(=O)C(C)(C)OC(=O)c1cc(-n2c(=O)cc(C(F)(F)F)n(C)c2=O)ccc1Cl | inactive | 
CC(C)Oc1cccc(NC(=O)c2ccccc2C(F)(F)F)c1 | inactive | 
CC(C)NC(=O)N1CC(=O)N(c2cc(Cl)cc(Cl)c2)C1=O | inactive | 
CC(C)(C)C(=O)C(Oc1ccc(Cl)cc1)n1cncn1 (stereo not given) | inactive | 
CC1(C)CCC(=Cc2ccc(Cl)cc2)C1(O)Cn1cncn1 (stereo not given) | inactive | 
COCC(=O)N(c1c(C)cccc1C)C(C)C(=O)OC (stereo not given) | inactive | 
CCOc1nc(F)cc2nc(S(=O)(=O)Nc3c(Cl)cccc3Cl)nn12 | inactive | 
COP(=O)(OC)O/C(C)=C/C(=O)N(C)C | inactive | 
CC(C)N1C(=O)N(c2ccccc2)CSC1=NC(C)(C)C |  | 74.6 µM (active)

The molecules below were run on Insulin-like growth factor-binding protein 1 (IGFBP1), IGFBP1 (gene 3484) (assay: LTEA_HepaRG_IGFBP1: Life Technologies and Expression Analysis (LTEA) Assay for Insulin-like growth factor-binding protein 1 (IGFBP1) using HepaRG (AID 2283508)). Settings: mRNA level, 48 h; actives raise or lower the signal.
Method in brief: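 HepaRG cells, plated 48 h then switched to serum-free induction medium, exposed in duplicate for 48 h to 8-point half-log series from 100 uM in 0.5% DMSO. mRNA measured by qRT-PCR, normalized to ACTB/GAPDH/POLR2A; bidirectional fit versus DMSO.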

SMILES | outcome | AC50
COCC(C)N(C(=O)CCl)c1c(C)csc1C (stereo not given) | inactive | 
COC(=O)c1c(C(F)F)nc(C(F)(F)F)c(C2=NCCS2)c1CC(C)C | inactive | 
Cn1c(-c2ccccc2)cc(-c2ccccc2)[n+]1C |  | 50 µM (active)
COC(=O)NS(=O)(=O)c1ccc(N)cc1 | inactive | 
CC(C)Nc1nc(Cl)nc(NC(C)C)n1 | inactive | 
COC(=O)NC(=S)Nc1ccccc1NC(=S)NC(=O)OC | inactive | 
Clc1cccc(C(Cl)(Cl)Cl)n1 | inactive | 
COP(=S)(OC)Oc1ccc([N+](=O)[O-])c(C)c1 | inactive | 
CCOP(=S)(OCC)Oc1nc(Cl)n(C(C)C)n1 |  | 1.57 µM (active)
COc1cc(Cl)c(OC)cc1Cl | inactive | 
CCCCC(O)(Cn1cncn1)c1ccc(Cl)cc1Cl (stereo not given) |  | 79.3 µM (active)
CNC(=O)N(C)c1nnc(C(C)(C)C)s1 | inactive | 
O=C(Nc1ccccc1-c1ccc(Cl)cc1)c1cccnc1Cl | inactive | 
CCNC(=O)NC(=O)C(C#N)=NOC | inactive | 
CCN(CC)C(=O)C(C)Oc1cccc2ccccc12 (stereo not given) | inactive | 
CC1(C)CON(Cc2ccccc2Cl)C1=O | inactive | 
CCOc1nc(C(Cl)(Cl)Cl)ns1 |  | 1.01 µM (active)
CN=C=S | inactive | 

SMILES | outcome | AC50
C=C(C)CN(CC)c1c([N+](=O)[O-])cc(C(F)(F)F)cc1[N+](=O)[O-] | inactive | 
Nc1c(Cl)c(Cl)nc(C(=O)O)c1Cl | inactive | 
CC1(C)C(C=C(Cl)Cl)C1C(=O)OC(C#N)c1cccc(Oc2ccccc2)c1 (stereo not given) | inactive | 
Cc1cnc(C2=NC(C)(C(C)C)C(=O)N2)c(C(=O)O)c1 (stereo not given) | inactive | 
CSC(=O)c1c(C(F)F)nc(C(F)(F)F)c(C(=O)SC)c1CC(C)C |  | 49.8 µM (active)
CCOc1cc(C(C)(C)C)ccc1C1COC(c2c(F)cccc2F)=N1 (stereo not given) | inactive | 
COC(=O)N(C(=O)N1CO[C@@]2(C(=O)OC)Cc3cc(Cl)ccc3C2=N1)c1ccc(OC(F)(F)F)cc1 |  | 40 µM (active)
CC(C)N1C(=O)c2ccccc2NS1(=O)=O | inactive | 
CCCC(=NOCC)C1=C(O)CC(CC(C)SCC)CC1=O (stereo not given) | inactive | 
C=CCOC(=O)C(C)(C)OC(=O)c1cc(-n2c(=O)cc(C(F)(F)F)n(C)c2=O)ccc1Cl | inactive | 
CC(C)Oc1cccc(NC(=O)c2ccccc2C(F)(F)F)c1 | inactive | 
CC(C)NC(=O)N1CC(=O)N(c2cc(Cl)cc(Cl)c2)C1=O | inactive | 
CC(C)(C)C(=O)C(Oc1ccc(Cl)cc1)n1cncn1 (stereo not given) | inactive | 
CC1(C)CCC(=Cc2ccc(Cl)cc2)C1(O)Cn1cncn1 (stereo not given) | inactive | 
COCC(=O)N(c1c(C)cccc1C)C(C)C(=O)OC (stereo not given) | inactive | 
CCOc1nc(F)cc2nc(S(=O)(=O)Nc3c(Cl)cccc3Cl)nn12 |  | 50 µM (active)
COP(=O)(OC)O/C(C)=C/C(=O)N(C)C | inactive | 
CC(C)N1C(=O)N(c2ccccc2)CSC1=NC(C)(C)C |  | 89.1 µM (active)
